PubChem BioAssay (Tox21)
Results filed as inconclusive are left out. Active and inactive are the calls of the source. Unless noted, calls follow the shape of the full dose curve.

Columns and labels:
[1] = Nuclear factor erythroid 2-related factor 2/antioxidant responsive element (Nrf2/ARE) small molecule agonists: qHTS cell viability counter screen in human keratinocytes (AID 1919968; active = well fitted curve in the direction sought with a large enough effect in the repeat runs; an effect the other way counts as inactive or inconclusive; also: nearly all actives have a fitted effect of over 55% in size)
Outline: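 Parallel cytotoxicity read: KeratinoSens HaCaT cells, compound treatment 23 h, viability by CellTiter-Fluor fluorescence 1 h post-reagent.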

[2] = Nuclear factor erythroid 2-related factor 2/antioxidant responsive element (Nrf2/ARE) small molecule agonists: luciferase reporter gene qHTS assay in human keratinocytes (AID 1919969); also: nearly all actives have a fitted effect of over 35% in size
[3] = molecular target: Gonadotropin-releasing hormone receptor (Homo sapiens) (UniProt P30968); assay: Human gonadotropin-releasing hormone receptor (GnRHR) small molecule agonists, calcium flux assay in GnRHR-HEK293 cells (AID 1920063); also: nearly all actives have a fitted effect of over 35% in size
Chain of Gonadotropin-releasing hormone receptor (Homo sapiens) (P30968 whole entry, looked up): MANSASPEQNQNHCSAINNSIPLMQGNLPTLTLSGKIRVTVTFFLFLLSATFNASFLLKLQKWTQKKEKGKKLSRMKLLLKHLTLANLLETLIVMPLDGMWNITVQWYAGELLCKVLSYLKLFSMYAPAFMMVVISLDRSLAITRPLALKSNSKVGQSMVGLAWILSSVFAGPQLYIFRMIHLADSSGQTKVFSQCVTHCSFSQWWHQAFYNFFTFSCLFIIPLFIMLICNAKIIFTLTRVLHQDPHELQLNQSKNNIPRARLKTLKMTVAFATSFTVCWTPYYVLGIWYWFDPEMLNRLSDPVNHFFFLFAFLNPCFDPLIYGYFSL
Outline: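 Calcium flux, agonist mode, human GnRHR stably integrated in HEK293; dye 1 h at 37 C before compound; Ex/Em=480/540 kinetic read, 3 min; 15 concentrations, triplicate.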

[4] = molecular target: KiSS-1 receptor (Homo sapiens) (UniProt Q969F8); assay: Human kisspeptin (KISS1R) small molecule agonists, calcium flux assay in KISS1R-HEK293 cells (AID 1920064; active = well fitted curve in the direction sought with a large enough effect in the repeat runs; an effect the other way counts as inactive or inconclusive)
Chain of KiSS-1 receptor (Homo sapiens) (Q969F8 whole entry, looked up): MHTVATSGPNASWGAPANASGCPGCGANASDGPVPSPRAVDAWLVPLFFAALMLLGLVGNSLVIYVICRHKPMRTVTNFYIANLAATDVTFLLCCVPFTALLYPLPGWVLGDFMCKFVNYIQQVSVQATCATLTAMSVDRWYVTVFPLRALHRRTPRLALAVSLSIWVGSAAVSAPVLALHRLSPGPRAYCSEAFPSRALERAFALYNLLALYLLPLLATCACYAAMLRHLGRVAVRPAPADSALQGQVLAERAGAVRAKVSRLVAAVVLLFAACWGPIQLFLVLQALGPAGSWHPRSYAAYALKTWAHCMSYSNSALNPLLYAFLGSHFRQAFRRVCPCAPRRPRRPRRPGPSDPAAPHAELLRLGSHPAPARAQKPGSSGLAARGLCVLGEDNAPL
Outline: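 Triplicate 15-concentration series were applied to dye-loaded human KISS1R HEK293 cells, and agonist-evoked calcium fluorescence was captured for 3 min.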

[5] = G protein-coupled receptor (GPCR) small molecule agonists, calcium flux assay: HEK293 wild type cell line counter screen (AID 1920065)
Outline: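 Non-specific calcium responders were flagged by adding DMSO-dissolved compounds to dye-loaded cells and reading 480/540 nm fluorescence each second for 3 min; ATP served as positive control.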

[6] = p53 small molecule agonists, cell-based qHTS assay with human liver microsomes (AID 1963577)
Outline: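 p53RE-bla reporter cells were pre-incubated 5 h at 37 C, then treated with compounds plus human liver microsomes (0.5 mg/mL final) and NADPH (0.5 mg/mL final) for 16 h at 37 C. Beta-lactamase activity was read by LiveBLAzer fluorescence after 2 h at room temperature.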

[7] = p53 small molecule agonists, cell-based qHTS assay with rat liver microsomes (AID 1963578)
Outline: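 p53RE-bla cells were exposed to compounds together with rat liver microsomes (0.5 mg/mL final) and NADPH (0.5 mg/mL final) for 16 h at 37 C, then read by LiveBLAzer beta-lactamase fluorescence after 2 h at room temperature.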

[8] = p53 small molecule agonists, cell-based qHTS assay with human liver microsomes: qHTS cell viability counter screen (AID 1963579); also: nearly all actives have a fitted effect of over 45% in size
Outline: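 p53RE-bla cells (4,000/well) were pre-incubated 5 h at 37 C, then given compounds in DMSO plus human liver microsomes (0.5 mg/mL final) and NADPH (0.5 mg/mL final) for 16 h at 37 C. Viability was read by CellTiter-Glo luminescence.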

[9] = p53 small molecule agonists, cell-based qHTS assay with rat liver microsomes: qHTS cell viability counter screen (AID 1963580); also: nearly all actives have a fitted effect of over 45% in size
Outline: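 Cytotoxicity counter screen: intracellular ATP read by CellTiter-Glo luminescence in the p53 reporter wells. HCT-116 p53RE-bla cells were treated for 16 h at 37 C alongside rat liver microsomes and NADPH, each 0.5 mg/mL final.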

[10] = p53 small molecule agonists, cell-based qHTS assay: qHTS cell viability counter screen (AID 1963581); also: nearly all actives have a fitted effect of over 45% in size
Outline: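 Multiplexed with the reporter read, a CellTiter-Glo step (30 min, room temperature) gauges ATP-based viability of HCT-116 p53RE-bla cells after 16 h compound incubation at 37 C.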

[11] = p53 small molecule agonists, cell-based qHTS assay (AID 1963582; active = well fitted activation curve with a large enough effect in the signal ratio in the repeat runs, not every such curve was filed as active; the % refers to the signal ratio)
Outline: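 Beta-lactamase reporter cells (p53RE-bla) treated with compounds for 16 h at 37 C; FRET substrate, 2 h, room temperature; fluorescence intensity.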

[12] = molecular target: 5-hydroxytryptamine receptor 2A (Homo sapiens) (UniProt P28223); assay: 5-hydroxytryptamine receptor 2A (HTR2A) small molecule antagonists, cell-based qHTS assay (AID 1963586); also: nearly all actives have a fitted effect of over 45% in size
Chain of 5-hydroxytryptamine receptor 2A (Homo sapiens) (P28223 whole entry, looked up): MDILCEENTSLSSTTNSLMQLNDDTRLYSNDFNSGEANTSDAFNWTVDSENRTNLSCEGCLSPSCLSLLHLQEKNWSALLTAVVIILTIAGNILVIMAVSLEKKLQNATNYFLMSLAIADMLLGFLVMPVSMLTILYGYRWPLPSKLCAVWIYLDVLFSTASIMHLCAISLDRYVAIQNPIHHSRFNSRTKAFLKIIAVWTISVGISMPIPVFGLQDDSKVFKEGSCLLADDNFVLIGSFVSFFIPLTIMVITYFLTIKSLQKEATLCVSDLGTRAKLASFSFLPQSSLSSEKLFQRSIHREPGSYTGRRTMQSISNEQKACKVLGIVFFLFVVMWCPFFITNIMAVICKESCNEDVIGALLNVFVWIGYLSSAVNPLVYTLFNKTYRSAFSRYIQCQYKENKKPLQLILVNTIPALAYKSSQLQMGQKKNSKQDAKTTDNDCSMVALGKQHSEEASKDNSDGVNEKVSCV
Outline: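 CHO cells stably expressing human HTR2A were plated for 18 h at 37 C, then loaded with calcium dye for 1 h. Compounds were preincubated 5 min at room temperature before DOI (4 nM solution) was added. Kinetic fluorescence was read for 3 min.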

[13] = molecular target: 5-hydroxytryptamine receptor 2A (Homo sapiens) (UniProt P28223); assay: 5-hydroxytryptamine receptor 2A (HTR2A) small molecule agonists, cell-based qHTS assay (AID 1963587); also: nearly all actives have a fitted effect of over 30% in size
Outline: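 Kinetic calcium-flux fluorescence (2 min, 1 sec intervals) after compound addition in agonist mode. HTR2A-CHO cells were cultured 18 h, then dye-loaded 1 h at 37 C.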

[14] = molecular target: Muscarinic acetylcholine receptor M1 (Homo sapiens) (UniProt P11229); assay: Cholinergic receptor muscarinic 1 (CHRM1) small molecule agonists, cell-based qHTS assay (AID 1963589); also: nearly all actives have a fitted effect of over 35% in size
Chain of Muscarinic acetylcholine receptor M1 (Homo sapiens) (P11229 whole entry, looked up): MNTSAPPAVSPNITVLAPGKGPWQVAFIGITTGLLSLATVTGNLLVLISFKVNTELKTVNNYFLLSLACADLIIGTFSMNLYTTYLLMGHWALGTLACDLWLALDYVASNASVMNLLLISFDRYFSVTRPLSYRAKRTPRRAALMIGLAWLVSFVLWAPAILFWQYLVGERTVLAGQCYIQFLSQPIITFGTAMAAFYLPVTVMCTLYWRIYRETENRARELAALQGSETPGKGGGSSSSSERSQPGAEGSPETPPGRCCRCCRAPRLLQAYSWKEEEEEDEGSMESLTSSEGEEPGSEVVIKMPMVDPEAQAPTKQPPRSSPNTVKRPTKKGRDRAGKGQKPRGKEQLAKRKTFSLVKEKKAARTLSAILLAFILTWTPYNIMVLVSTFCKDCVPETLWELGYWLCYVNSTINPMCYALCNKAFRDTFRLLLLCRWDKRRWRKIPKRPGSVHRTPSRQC
Outline: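 qHTS, 15-point titration, 3 independent runs: compounds pin-transferred onto dye-loaded CHRM1-CHO cells (human M1), calcium fluorescence followed every second to detect agonism.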

[15] = cAMP Responsive Elements (CRE) small molecule agonists, cell-based qHTS assay (AID 1963590)
Outline: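 Quantitative HTS for CRE agonists: HEK 293T CRE-bla cells, overnight plating, 3 h compound incubation at 37 C/5% CO2, then 2 h room-temperature LiveBLAzer B/G FRET substrate loading.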

[16] = cAMP Responsive Elements (CRE) small molecule antagonists, cell-based qHTS assay (AID 1963591; active = well fitted inhibition curve with a large enough effect in the signal ratio in the repeat runs, not every such curve was filed as active; the % refers to the signal ratio)
Outline: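 Fluorescence intensity from cleaved LiveBLAzer B/G substrate (2 h, room temperature) quantified CRE-bla activity in HEK 293T cells exposed 3 h to compound with 0.25 uM final NKH477.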

[17] = molecular target: Beta-2 adrenergic receptor (Homo sapiens) (UniProt P07550); assay: Adrenergic beta2 receptor (ADRB2) small molecule antagonists, cell-based qHTS assay (AID 1963592); also: series mostly up to about 92 µM; nearly all actives have a fitted effect of over 50% in size
Chain of Beta-2 adrenergic receptor (Homo sapiens) (P07550 whole entry, looked up): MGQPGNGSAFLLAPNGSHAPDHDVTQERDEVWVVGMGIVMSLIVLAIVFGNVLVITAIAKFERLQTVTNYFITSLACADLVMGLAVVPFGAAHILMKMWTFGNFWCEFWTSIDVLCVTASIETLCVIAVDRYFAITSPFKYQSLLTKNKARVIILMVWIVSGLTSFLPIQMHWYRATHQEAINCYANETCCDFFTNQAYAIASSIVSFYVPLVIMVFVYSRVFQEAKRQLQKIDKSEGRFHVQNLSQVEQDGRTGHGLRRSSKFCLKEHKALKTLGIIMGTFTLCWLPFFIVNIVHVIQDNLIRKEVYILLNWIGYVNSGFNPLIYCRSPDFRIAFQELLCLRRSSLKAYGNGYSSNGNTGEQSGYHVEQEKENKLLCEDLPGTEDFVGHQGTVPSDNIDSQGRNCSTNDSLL
Outline: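 Assay format: CHO-ADRB2 cells, 18-20hr seeding at 37C/5% CO2, then compound plus 1nM isoproterenol agonist mix for 0.5hr RT. Homogeneous time-resolved fluorescence cAMP detection after 1hr, expressed as 665/615 nm ratio.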

[18] = molecular target: D(2) dopamine receptor (Homo sapiens) (UniProt P14416); assay: Dopamine D2 receptor (DRD2) small molecule agonists, cell-based qHTS assay (AID 1963594); also: nearly all actives have a fitted effect of over 35% in size
Chain of D(2) dopamine receptor (Homo sapiens) (P14416 whole entry, looked up): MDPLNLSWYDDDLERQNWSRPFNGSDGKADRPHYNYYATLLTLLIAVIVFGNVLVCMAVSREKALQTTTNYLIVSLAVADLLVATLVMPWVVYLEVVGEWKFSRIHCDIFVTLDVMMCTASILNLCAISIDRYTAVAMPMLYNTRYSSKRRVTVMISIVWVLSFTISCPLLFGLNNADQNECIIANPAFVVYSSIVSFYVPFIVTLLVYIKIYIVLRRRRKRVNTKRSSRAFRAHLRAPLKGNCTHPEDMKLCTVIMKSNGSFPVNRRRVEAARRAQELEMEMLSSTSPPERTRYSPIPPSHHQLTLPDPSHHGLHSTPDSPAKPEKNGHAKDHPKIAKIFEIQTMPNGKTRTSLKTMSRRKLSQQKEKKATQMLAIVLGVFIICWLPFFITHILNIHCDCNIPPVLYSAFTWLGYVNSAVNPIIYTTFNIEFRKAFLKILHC
Outline: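 cAMP accumulation in DRD2-HEK293 cells measured by HTRF after 1 h detection; compounds added 10 min before NKH477 (200nM […]) forskolin-analogue stimulation, 30 min at room temperature, with Ro20-1724 present at 0.1 mM final.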

[19] = molecular target: D(2) dopamine receptor (Homo sapiens) (UniProt P14416); assay: Dopamine D2 receptor (DRD2) small molecule antagonists, cell-based qHTS assay (AID 1963595; active = well fitted inhibition curve with a large enough effect in the signal ratio in the repeat runs, with a control signal flat; the % refers to the signal ratio)
Outline: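 HEK293 cells stably expressing DRD2, preincubated with 0.1 mM Ro20-1724 and compounds 10 min, were stimulated with 200 nM NKH477 plus 12 nM quinpirole for 30 min at room temperature; cAMP measured by HTRF (665/620 nm).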
% is scaled to controls: 0 for no effect and ±100 for the full control effect.

OCCCO
inactive: Potency [1] | Potency [2] | Potency [3] | outcome [4] | outcome [5] | Potency [6] | Potency [7] | Potency [8] | Potency [9] | Potency [10] | Potency [11] | Potency [12] | Potency [13] | Potency [14] | Potency [15] | Potency [16] | Potency [17] | Potency [18] | Potency [19]

CCCCCCCCCCCCCCCCOP(=O)([O-])OCC[N+](C)(C)C
inactive: Potency [1] | Potency [2] | Potency [3] | outcome [4] | outcome [5] | Potency [6] | Potency [7] | Potency [8] | Potency [9] | Potency [10] | Potency [11] | Potency [12] | Potency [13] | Potency [14] | Potency [15] | Potency [16] | Potency [17] | Potency [18] | Potency [19]

CC(=O)OC(C)(C)C
inactive: Potency [1] | Potency [2] | Potency [3] | outcome [4] | outcome [5] | Potency [6] | Potency [7] | Potency [8] | Potency [9] | Potency [10] | Potency [11] | Potency [12] | Potency [13] | Potency [14] | Potency [15] | Potency [16] | Potency [17] | Potency [18] | Potency [19]

O=C1OC(=O)c2cc([N+](=O)[O-])ccc21
inactive: Potency [1] | Potency [2] | Potency [3] | outcome [4] | outcome [5] | Potency [6] | Potency [7] | Potency [8] | Potency [9] | Potency [10] | Potency [11] | Potency [12] | Potency [13] | Potency [14] | Potency [15] | Potency [16] | Potency [17] | Potency [19]

Cc1ccc(/C=N/n2c(-c3ccccc3)csc2=S)cc1
inactive: Potency [1] | Potency [2] | Potency [3] | outcome [4] | outcome [5] | Potency [6] | Potency [7] | Potency [8] | Potency [9] | Potency [10] | Potency [11] | Potency [12] | Potency [13] | Potency [14] | Potency [15] | Potency [16] | Potency [17] | Potency [18] | Potency [19]

Cc1cccc(C)c1NC(=O)c1ccc(N)cc1
inactive: Potency [1] | Potency [2] | Potency [3] | outcome [4] | outcome [5] | Potency [6] | Potency [7] | Potency [8] | Potency [9] | Potency [10] | Potency [11] | Potency [12] | Potency [13] | Potency [14] | Potency [15] | Potency [16] | Potency [17] | Potency [18] | Potency [19]

O=C1c2ccccc2C(=O)C1c1ccc(Br)cc1
inactive: Potency [1] | Potency [2] | Potency [3] | outcome [4] | outcome [5] | Potency [6] | Potency [7] | Potency [8] | Potency [9] | Potency [10] | Potency [11] | Potency [12] | Potency [13] | Potency [14] | Potency [17] | Potency [18]

Cc1ccc2sc3cccc(C)c3c2c1
inactive: Potency [1] | Potency [2] | Potency [3] | outcome [4] | outcome [5] | Potency [6] | Potency [7] | Potency [8] | Potency [9] | Potency [10] | Potency [11] | Potency [12] | Potency [13] | Potency [14] | Potency [15] | Potency [16] | Potency [17] | Potency [19]

O=c1[nH]c(=O)n([C@H]2O[C@H](CO)[C@@H](O)[C@@H]2O)cc1/C=C\Br
inactive: Potency [1] | Potency [2] | Potency [3] | outcome [4] | outcome [5] | Potency [6] | Potency [7] | Potency [8] | Potency [9] | Potency [10] | Potency [11] | Potency [12] | Potency [13] | Potency [14] | Potency [16] | Potency [18] | Potency [19]

ClCCl
inactive: Potency [1] | Potency [2] | Potency [3] | outcome [4] | outcome [5] | Potency [6] | Potency [7] | Potency [8] | Potency [9] | Potency [10] | Potency [11] | Potency [12] | Potency [13] | Potency [14] | Potency [15] | Potency [16] | Potency [17] | Potency [18] | Potency [19]

C=C[Si](C)(C)Cl
inactive: activity change, negative = cytotoxicity [1] -0.368% [at 8.39 µM] | activity, positive = activation [2] -0.9% [at 8.39 µM] | activity change [3] -0.471% [at 5.22 µM, hits give high values] | activation [4] -1.18% [at 6.97 µM] | activation [5] 0.126% [at 5.23 µM] | activation [6] -12.4% [at 5.99 µM] | activation [7] 0.959% [at 5.99 µM] | activity change, negative = cytotoxicity [8] -13% [at 5.99 µM] | activity change, negative = cytotoxicity [9] 8.84% [at 5.99 µM] | activity change, negative = cytotoxicity [10] -0.14% [at 5.99 µM] | activation [11] 0.341% [at 5.99 µM] | activity, negative = inhibition [12] -2.68% [at 5.62 µM] | activation [13] -0.8% [at 7.02 µM] | activation [14] 0.156% [at 6.97 µM] | activation [15] 0.4% [at 8.39 µM] | activity change, negative = inhibition [16] -10% [at 8.39 µM] | activity change, negative = inhibition [17] 2.31% [at 8.39 µM] | activation [18] 0.612% [at 8.39 µM] | activity change, negative = inhibition [19] 6.57% [at 8.38 µM]

O=C(Cn1ccnc1[N+](=O)[O-])NCCO
inactive: Potency [1] | Potency [2] | Potency [3] | outcome [4] | outcome [5] | Potency [6] | Potency [7] | Potency [8] | Potency [9] | Potency [10] | Potency [11] | Potency [12] | Potency [13] | Potency [14] | Potency [15] | Potency [16] | Potency [17] | Potency [18] | Potency [19]

C[N+](C)(C)CCCCCCCCCC[N+](C)(C)C
inactive: Potency [1] | Potency [2] | Potency [3] | outcome [4] | outcome [5] | Potency [6] | Potency [7] | Potency [8] | Potency [9] | Potency [10] | Potency [11] | Potency [12] | Potency [13] | Potency [14] | Potency [15] | Potency [16] | Potency [17] | Potency [18] | Potency [19]

CCC1C(=O)OCC1Cc1cncn1C (configuration not stated)
inactive: Potency [1] | Potency [2] | Potency [3] | outcome [4] | outcome [5] | Potency [6] | Potency [7] | Potency [8] | Potency [9] | Potency [10] | Potency [11] | Potency [12] | Potency [13] | Potency [15] | Potency [16] | Potency [17] | Potency [18]
